The list is not random: actives were taken first. Their share in the collection is about 19%.
Pf growth 48h: inhibits P. falciparum growth in the first generation, 48 h | P. falciparum luciferase growth in erythrocytes, 48 h | Potency, µM (series often up to 28.7 µM), actives largely listed as inhibitors | 5.9% of 310,000 active | AID 504832
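Read-out is firefly luciferase luminescence from an integrated reporter in P. falciparum, so falling signal marks reduced parasite growth. Infected erythrocytes were at 2% hematocrit and 0.1% parasitemia (final) in Albumax-supplemented RPMI 1640.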
Shiga inhibitor: blocks Shiga toxin action in Vero cells; inhibition, % at 38.7 µM; AID 2315; 9.2% of 290,000 active; Vero cells, Shiga toxin protein synthesis inhibition reporter; in the data active = inhibition mostly above about 28%, no sharp cut-off; inactive = mostly below about 43%
SARS PLP yeast: blocks SARS-CoV papain-like protease in a yeast assay. 0.19% of 330,000 active. Potency, µM (series often up to 32.9 µM), most hits filed as activators. S. cerevisiae expressing SARS-CoV PLpro, growth rescue; calls by dose curve; note: nearly all actives have a fitted effect of over 55% in size
AMA1 RON2 block: inhibitors of Plasmodium falciparum AMA1-RON2 interaction | AlphaScreen AMA1-biotinylated RON2 peptide binding | Potency, µM (series often up to 58.2 µM), most hits filed as inhibitors | 0.2% of 360,000 active | AID 720542; note: nearly all actives have a fitted effect of over 45% in size
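AMA1 (3D7) with his tag at 25 nM final met compounds first, then biotinylated RON2 peptide at 25 nM; detection used donor plus acceptor beads, 10 µg/mL apiece, read by AlphaScreen after 30 min at room temperature.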
Cycloheximide cs: counter-screen for Shiga toxin inhibitors: cycloheximide protein synthesis inhibition; 12% of 300,000 active; AID 2314; cell reporter, cycloheximide protein synthesis inhibition counterscreen; max response, %; in the data active = max response mostly above about 13%, no sharp cut-off; inactive = mostly below about 14%; note: read at 38.3 µM for the half of the compounds with a filed dose
Pf growth 96h: P. falciparum growth inhibition at 96 hours | 6.9% of 320,000 active | P. falciparum luciferase reporter growth, 96 h | Potency, µM (highest dose often 28.7 µM), actives largely listed as inhibitors
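Delayed-death screen, second-generation endpoint: infected erythrocytes, 2% hematocrit, 0.05% parasitemia final; 96 hours at 37 C, 5% CO2; luciferase detection reagent; luminescence decrease equals reduced growth.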
A number is an active result; n = inactive; u = inconclusive; x = not tested or not shown; + = active, no number; [ ] = another dose, or the depositor's remark. Unless noted, calls come from the whole dose curve; as a rule, active = well fitted curve in the direction sought with a large enough effect; inconclusive = small, poorly fitted or top-dose-only effect, or another doubt; inactive = no such curve, though single readings can be large; an effect the other way counts as inactive or inconclusive.

SMILES	Pf growth 48h	Shiga inhibitor	SARS PLP yeast	AMA1 RON2 block	Cycloheximide cs	Pf growth 96h
CCN(CC)S(=O)(=O)c1ccc(C)c(C)c1	x	n	n	n	n	u
CC(C)(C)c1ccc(C(=O)N2CCC(=O)N(C(COCc3ccccc3)Cc3ccccc3)CC2)cc1 (centres undefined)	9.3µM	n	n	n	n	12µM
Cc1sc(NC(=O)C2CCCO2)c(C#N)c1C (centres undefined)	n	n	n	n	15	x
Cc1cc(C(=O)CSc2nc3ccccc3c(=O)[nH]2)c(C)n1CC1CCCO1 (centres undefined)	n	143	n	n	43	n
C=CCOC(=O)C(C#N)c1nc2ccccc2nc1N1CCN(Cc2ccccc2)CC1 (centres undefined)	u	n	n	n	n	n
CC(=O)c1cccc(CN2CCCC(CCC(=O)NCc3ccccc3F)C2)c1 (centres undefined)	n	n	n	n	n	u
Cc1cccc(NC(=O)c2cccc(N3C(=O)C4C5CCC(C5)C4C3=O)c2)c1C (centres undefined)	n	n	n	n	n	u
COc1ccc(/C=C2\CCc3ccccc3C2=O)cc1OC	n	139	n	u	52	n
O=C(OCc1ccc([N+](=O)[O-])cc1)c1cnc(Cl)c(Cl)c1	n	n	n	n	n	n
CC(C)(C)OC(=O)N1CCC[C@H]1C(=O)N/N=C/c1cccc2nccnc12	15µM	n	n	n	n	u
Cc1ccc(NC(=O)OCc2ccccc2S(C)=O)cc1 (centres undefined)	n	n	n	n	30	u
COc1ccc(/C(N)=N/OC(=O)COc2ccccc2Cl)cc1	n	26	n	n	46	n
CC1CCN(CC(=O)Nc2cccc(C(=O)Nc3cccc(C(F)(F)F)c3)c2)CC1	1.3µM	n	n	n	n	0.93µM
Cc1ccccc1OCCSCc1nc2ccccc2[nH]1	u	n	n	n	n	13.1µM
CCOC(=O)Cc1csc(NC(=O)Cc2cccs2)n1	n	n	n	n	n	x
Cc1nn(Cc2ccc(Cl)cc2Cl)c(C)c1NC(=O)NC12CC3CC(CC(C3)C1)C2	n	n	n	n	n	x
CC1(C)CC(=O)C=C(c2ccc3c(c2)OCO3)C1	x	x	x	n	x	x
CN1CCN(c2ccc(S(=O)(=O)N3CCCCC3)cc2NC(=O)COc2cccc(Cl)c2)CC1	10µM	x	n	n	x	u
Cc1ccc(NC(=O)C(=O)c2ccc(C)cc2)cc1	n	n	n	n	57	n
CCOC(=O)C1(S(=O)(=O)c2ccccc2)CCN(Cc2ccc(Cl)cc2)CC1	u	n	n	n	n	7.38µM
CCOC(=O)c1cn(Cc2ccc(Br)cc2)nn1	n	n	n	n	n	n
CCOC(=O)C1CCCN(C(=O)CCc2nc3sc4c(c3c(=O)[nH]2)CCCC4)C1 (centres undefined)	u	x	n	n	x	u
CN(CC1COc2ccccc2O1)C(=S)NC1CCCCC1 (centres undefined)	n	59.5	n	n	24.8	u
COc1nc(Nc2ccccc2)nc(OC)n1	x	x	x	n	x	x
Cc1ccc(S(=O)(=O)Oc2ccc(C3C4=C(CCCC4=O)N(CCC(=O)O)C4=C3C(=O)CCC4)cc2Cl)cc1	3.3µM	n	n	n	n	3.3µM
SMILES	Pf growth 48h	Shiga inhibitor	SARS PLP yeast	AMA1 RON2 block	Cycloheximide cs	Pf growth 96h
Cc1cc(C(=O)Nc2ccccc2C)on1	n	n	n	n	n	n
Cc1cccc(C)c1Nc1nc2ccccc2o1	u	n	n	n	n	n
CC(=O)c1ccc(N2CCN(C(=O)c3n[nH]c4ccccc34)CC2)cc1	u	n	n	n	n	n
O=C(c1ccccc1)c1ccc(C(=O)N2CCOCC2)cc1	n	n	n	n	n	n
Cc1c(C#N)c2ccccc2n1CCOc1ccccc1F	1.17µM	n	n	n	n	2.94µM
CCc1ccc(Nc2nnc(SCC(=O)Nc3cccc(S(=O)(=O)NC4=NCCCCC4)c3)s2)cc1	n	+	n	n	49	u
O=C(c1ccco1)N1CCN(c2nc(C3CC3)nc3sc4c(c23)CCCC4)CC1	9.28µM	n	n	u	n	n
Cc1csc(NC(=O)Cc2c[nH]c3ccccc23)n1	n	72	n	n	n	n
CCCCCOc1ccc(NC(=O)C(=O)NCCCn2ccnc2)cc1	n	n	n	n	n	x
COC(=O)c1ccc(NC(=O)c2cccc(NC(=O)c3ccco3)c2)cc1	n	n	n	n	n	u
COc1ccc(-c2cc3c(=O)n(CC(=O)N4CCCCC4)ncn3n2)cc1	n	n	n	n	n	n
Cc1[nH]nc2nc(SCC(=O)NC3CCCCC3)n(-c3ccc(Br)cc3)c(=N)c12	n	n	n	n	n	13µM
O=S(=O)(c1ccccc1)N1CCN(c2nc3ccccc3s2)CC1	n	n	n	n	n	x
O=C(O)c1cc(N/N=C/c2c[nH]c3ccccc23)ccc1Cl	n	+	n	n	58.1	n
O=C(NCCc1cccc(C(F)(F)F)c1)C1CCC(=O)N(CCc2cccc(F)c2)C1 (centres undefined)	n	n	n	n	n	n
COc1ccc(NC(=O)COC(=O)Cc2cccs2)cc1Cl	x	x	x	n	x	x
COc1ccccc1C/C(N)=N/O	n	n	n	n	n	n
Cc1cc(S(=O)(=O)Nc2ccc(F)cc2)c(C)s1	n	n	n	n	n	x
COc1ccc(S(=O)(=O)Nc2ccc3c(c2)C(=O)N([C@H](C)CO)C[C@H](C)[C@@H](CN(C)S(=O)(=O)c2ccc(OC)cc2)O3)cc1	x	x	x	n	x	x
C#CCN1C(=O)S/C(=C\c2ccc(-c3ccc(C(=O)O)cc3C)o2)C1=O	n	41.8	n	n	38.8	n
COc1cc2c(cc1OC)CN(C(=O)c1sccc1C)CC2	n	n	n	n	n	n
Cc1ccc(NC(=O)C2=C(O)CCn3c2nc2ccccc23)cc1	x	n	n	n	22	u
COc1ccc(CC(=O)N(CC2CCCO2)c2nc3ccccc3s2)cc1 (centres undefined)	n	n	n	n	27	u
CCOC(=O)c1cnc(Nc2ccccc2)nc1C(F)(F)F	n	92.0	n	n	35.9	n
CC12CCC(=O)N1C(C(=O)Nc1cccc(S(=O)(=O)N3CCCCCC3)c1)CS2 (centres undefined)	n	x	n	n	x	13µM
Cc1cccc2cc(CN(CC3CCCO3)C(=O)NC3CCCCC3)c(=O)[nH]c12 (centres undefined)	u	n	n	n	n	x

Source: PubChem
